Source: PubChem (National Center for Advancing Translational Sciences (NCATS))
Most compounds without a hit are left out; they make up all but 7.3% or so of the library.
Tau fluor counter = counter-screen for tau fibril formation inhibitors | tau K18 P301L Alexa594 fluorescence, heparin fibrillization | AID 1463 | Potency, µM (series often up to 57.7 µM), for the others: at the top dose activity change, negative = decrease | 280,000 tested, 0.93% active; also: nearly all actives have a fitted effect of over 55% in size
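Human K18 P301L tau (15 uM unlabeled plus 0.24 uM Alexa 594-labeled, final) in 100 mM sodium acetate pH 7 was mixed with compound and 20 uM heparin and incubated 6 hr at 37 C.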
RORgamma inh = inhibitors of mouse ROR gamma transcriptional activity; P51450; Potency, µM (top dose mostly 53.6 µM), inactives show at the top dose activity change, negative = inhibition, usual class: inhibitors; 310,000 tested, 5.4% active; Drosophila S2 Gal4-RORgamma UAS-luciferase reporter, 20 h; AID 2551; also: nearly all actives have a fitted effect of over 60% in size
Target sequence (P51450 whole entry, looked up, the tested form may be a part): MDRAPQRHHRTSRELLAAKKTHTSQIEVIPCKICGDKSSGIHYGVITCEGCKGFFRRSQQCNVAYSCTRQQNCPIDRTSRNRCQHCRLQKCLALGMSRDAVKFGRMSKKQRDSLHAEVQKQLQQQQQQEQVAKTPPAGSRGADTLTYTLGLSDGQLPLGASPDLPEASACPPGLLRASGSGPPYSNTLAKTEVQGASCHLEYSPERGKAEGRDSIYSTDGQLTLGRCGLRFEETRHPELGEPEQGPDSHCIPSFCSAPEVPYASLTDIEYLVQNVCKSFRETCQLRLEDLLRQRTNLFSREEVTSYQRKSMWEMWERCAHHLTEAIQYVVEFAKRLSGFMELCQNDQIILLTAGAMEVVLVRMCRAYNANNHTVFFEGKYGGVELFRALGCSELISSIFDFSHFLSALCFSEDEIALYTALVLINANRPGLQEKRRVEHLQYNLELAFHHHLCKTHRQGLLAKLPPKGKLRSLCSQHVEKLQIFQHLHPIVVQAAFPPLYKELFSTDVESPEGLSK
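Stable Schneider cell line, Gal4 DNA-binding domain fused to ROR gamma, UAS-luciferase. Cmpd 1 hr RT → CuSO4 700 uM final → 20 hr RT → luciferase reagent 10 min → luminescence.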
Gal4-VP16 FLuc = inhibits Gal4-VP16 luciferase reporter, ROR gamma counter-screen | AID 2546 | 310,000 tested, 3.5% active | Drosophila S2 Gal4-VP16 UAS-luciferase, luminescence, 20 h | Potency, µM (series often up to 53.6 µM), inactives show at the highest dose activity, negative = inhibition, hits mostly inhibitors;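 also: Gal4-VP16 expression switched on by copper sulfate through the metallothionein promoter; nearly all actives have a fitted effect of over 50% in size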
Tau FP inhib = inhibitors of human tau fibril formation; K18 P301L tau heparin fibrillization, Alexa594 FP, 6 h; 280,000 tested, 0.39% active; AID 1468; P10636; Potency, µM (top dose mostly 57.7 µM), inactives show at the highest dose activity, negative = inhibition, actives largely listed as inhibitors; also: nearly all actives have a fitted effect of over 55% in size
Target sequence (P10636 561-689 P618L limits assumed): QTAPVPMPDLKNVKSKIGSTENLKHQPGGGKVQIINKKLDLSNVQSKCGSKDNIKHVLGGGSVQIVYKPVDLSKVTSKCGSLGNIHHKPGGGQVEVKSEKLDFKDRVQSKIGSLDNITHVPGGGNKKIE
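Human tau K18 […] P301L fragment, 15 uM unlabeled plus 0.24 uM Alexa 594-labeled tau (final), with compound and 20 uM heparin in 100 mM sodium acetate pH 7; 6 hr at 37 C, then Alexa 594 FP read.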
Tau fibril ThT = blocks human tau fibril formation measured by thioflavin T | recombinant tau K18 P301L, heparin-induced fibrillization, ThT fluorescence | Potency, µM (top dose mostly 57.4 µM), for inactives: at the top dose activity, negative = inhibition, most hits filed as inhibitors | AID 1460 | P10636 | 270,000 tested, 2.1% active; also: nearly all actives have a fitted effect of over 55% in size
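ThT emission at 510 nm, taken 1 hr after adding 30 uM dye, quantifies aggregates formed when 20 uM heparin acts on human tau K18 P301L for 6 hr at 37 C.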
Numbers without * were called inactive; ? = inconclusive; . = no result shown; ! = a repeat was not active; [ ] = remark or other dose. Calls follow the shape of the dose curve; as a rule, active = well fitted curve in the direction sought with a large enough effect; inconclusive = small, poorly fitted or top-dose-only effect, or another doubt; inactive = no such curve, though single readings can be large; an effect the other way counts as inactive or inconclusive. % is scaled to controls: 0 for no effect and ±100 for the full control effect; potency is read from the fitted curve at half-maximal effect.

SMILES	Tau fluor counter	RORgamma inh	Gal4-VP16 FLuc	Tau FP inhib	Tau fibril ThT
CNc1ccc2oc(C[C@H]3O[C@@]4(CC[C@H]3C)O[C@H]([C@H](C)C(=O)c3ccc[nH]3)[C@H](C)C[C@H]4C)nc2c1C(=O)O	?	-9%	1.3µM*	-10%	?
CNC(=O)Oc1cccc(-c2cn3cc(Cl)ccc3n2)c1	0%	-40%	5µM*	-3%	-10%
CN1C(=O)/C(=C/c2ccc(Cl)s2)C(=O)NC1=S	.	11µM*	13µM*	.	.
O=C(CNC(=O)c1ccc(Br)cc1)NCC(=O)OCC(=O)c1ccc([N+](=O)[O-])cc1	-25%	-3%	?	?	28µM*
CC(=O)Oc1ccc(/C=C/c2cc(OC(C)=O)cc(OC(C)=O)c2)cc1	-24%	4µM*	?	-11%	?
CC(C)OCCCNC(=O)c1c(N)n(Cc2cccs2)c2nc3ccccc3nc12	?	?	16µM*	?	?
COc1ccc(OC)c(N2C(=O)NC(=O)/C(=C/c3ccc([N+](=O)[O-])s3)C2=O)c1	?	26%	-3%[10 µM]	14µM*	13µM*
COc1cc2[nH]c(=O)n(Cc3ccc(C(=O)N4CCN(c5ccc(Cl)cc5)CC4)cc3)c(=O)c2cc1OC	?	.	.	?	-11%
O=[N+]([O-])/C=C/c1c(OCc2ccccc2)ccc2ccccc12	-2%	5.6µM*	4.5µM*	4%	?
O=[N+]([O-])c1cc(O)c(O)c([N+](=O)[O-])c1	-11%	22µM*	-7%	6%	?
NCCNC[C@@H](N)CCCN=C(N)N[N+](=O)[O-]	.	-6%	-11%	.	.
[O-][Cl+]O	.	-11%	-13%	.	.
O=C(N/N=C/c1c(O)n(C2CC2)c(=S)[nH]c1=O)c1ccccc1O	-17%	5.6µM*	7.1µM*	4%	?
O=C(/C=C/c1ccc(Br)cc1)NC(=S)N1C[C@H]2C[C@H](C1)c1cccc(=O)n1C2	.	18µM*	-9%	.	.
Cc1ccc2c(c1)CC1(CN2C)C(=O)NC(=O)N(CCC2=CCCCC2)C1=O (configuration not stated)	-26%	36%	-1%	?	25µM*
O=C(CNC(=O)c1ccccc1)NCC(=O)OCC(=O)c1ccc([N+](=O)[O-])cc1	-17%	-1%	-24%	?	?
Cc1cc(N2CCCC2)ccc1C=C(C#N)C#N	-7%	10%	4%[10 µM]	-19%	-14%
CCCCC/C=C\C/C=C\C/C=C\C/C=C\CCCC(=O)NCCc1ccc(O)c(O)c1	?	11µM*!	-28%	?	?
NC(=O)c1ccc(N=Nc2c(O)[nH]c(=O)[nH]c2=O)cc1	1%	-78%	-11%	2%	9%
C[N+]1([O-])CCC[C@@H]1c1cccnc1 (some centres not stated)	9%	.	.	7%	7%
CCCCCCn1c(=O)c(C(=O)Nc2ncccc2C)c(O)c2ccccc21	.	14µM*	7.9µM*	.	.
CN(Cc1ccc(OC(F)F)cc1)Cc1nc2c(Br)cc(Br)cc2c(=O)[nH]1	-30%	3.2µM*	13µM*	-5%	-18%
CCOC(=O)c1c(/N=C/c2c(O)n(-c3ccc(F)cc3)c(=S)[nH]c2=O)sc2c1CCCC2	-3%	16%	2%	-3%	-15%
CC[C@H]1C2CC3[C@@H]4N(C)c5ccccc5[C@]45C[C@@H](C2[C@H]5O)N3[C@@H]1O (some centres not stated)	-17%	4%	3%	-1%	-11%
COc1cccc([C@@]2(O)CCCCC2CN(C)C)c1 (some centres not stated)	.	-3%	-2%	.	.
SMILES	Tau fluor counter	RORgamma inh	Gal4-VP16 FLuc	Tau FP inhib	Tau fibril ThT
O=C(N/N=C\C1C(=O)NC(=S)N(c2ccccc2)C1=O)c1ccc(O)cc1 (configuration not stated)	-19%	1.4µM*	2.5µM*	-16%	?
O=C1NC(=O)c2c1c1c3ccccc3n3c1c1c2c2ccccc2n1C1CCC3O1	.	-22%	-11%	.	.
Cc1ccc(/C=C/C(=O)C2C(=O)c3ccccc3C2=O)cc1	-7%	6.3µM*	?	0%	?
C=C(CC1CC(O)[C@]2(C)OC3CC4OC5C[C@]6(C)O[C@]7(C)CCC8OC9C[C@]%10(C)OC%11C(C)=CC(=O)OC%11CC%10OC9C[C@@H](C)C8OC7CC6O[C@]5(C)C/C=C\C4OC3CC2O1)C(=O)O (some centres not stated)	8%	-17%	15%	9%	-11%
O=C(Cl)C(Cl)(Cl)Cl	.	-3%	2%	.	.
NNC(=O)c1nn(-c2ccccc2)cc1O	-6%	-14%	5%	5%	?
c1nc[n]([Sn]([CH]2CCCCC2)([CH]2CCCCC2)[CH]2CCCCC2)n1	.	?	22µM*	.	.
CC1CC2OC2/C=C\C=C/C(=O)Cc2c(Cl)c(O)cc(O)c2C(=O)O1 (configuration not stated)	-18%	7.9µM*	10µM*	-10%	?
COc1cc(O)c(C(=O)O)c(-c2cc(O)c(O)cc2C)c1	?	29%	-4%	?	25µM*
CCCCC/C=C\C/C=C\C/C=C\C/C=C\CCCC(=O)NCc1ccoc1	-12%	13%	-16%	?	22µM*
C=CCN1C(=O)NC(=O)/C(=C/C=C/c2ccccc2)C1=O	-20%	?	-1%[10 µM]	?	28µM*
